LASV entry inh = Lassa virus entry inhibition | Potency, µM (titrated, usually from 49.2 µM), usual class: inhibitors | AID 720533 | Lassa virus pseudotyped entry inhibition, cell-based qHTS | 18,000 tested, 4.1% active
Marburg entry = Marburg virus entry inhibition; Marburg virus pseudotype entry/binding inhibition, cell-based; Potency, µM (series often up to 49.2 µM), actives largely listed as inhibitors; 18,000 tested, 6.5% active
Numbers stand for hits; n = inactive; u = inconclusive; x = not tested or not shown; ! = not confirmed by another sample; [ ] = remark or other dose. Sampled rows, rich in hits. Any-hit rate of the full collection: about 8.6%. Calls follow the shape of the full dose curve; tested in HEK293 cells.

SMILES	LASV entry inh	Marburg entry
CCCCCCCCCCCCCC[N+](C)(C)Cc1ccccc1	28µM	u
Oc1cccc(O)c1O	n	u
CO[C@H]1[C@H](NC(=O)c2ccsc2)c2ccccc2C12CCN(Cc1cc(Cl)ccc1O)CC2	n	14µM
C[C@@H]1CC=C[C@@H]2[C@H]1C(=O)N(Cc1ccccc1)[C@H]2c1cccc(Br)c1	n	n
Nc1ncc(-c2cccc(S(N)(=O)=O)c2)c2scc(-c3ccc(F)c(Cl)c3)c12	u	3.1µM
CN1CCCC[C@@H]1CCN1c2ccccc2Sc2ccc(S(C)=O)cc21 (some centres undefined)	n	u
CN1[C@@H]2CC[C@H]1CC(OC(=O)c1c[nH]c3ccccc13)C2 (some centres undefined)	u	20µM!
CC1=CC[C@@H](COc2ccccc2)O[C@@]2(C1)C(=O)N(CC1CC1)c1ccccc12	n[8.59 µM]	n[8.59 µM]
O=C(c1ccc(C(F)(F)F)cc1)N1CCC(=O)N([C@H](COCc2ccc(Cl)cc2)Cc2ccccc2)CC1	28.2µM	u
Oc1ccc(Cl)cc1	n	n
CC#CCN1c2ccccc2[C@]23CCC(=O)N(CCCOC(C)C)C2=NC(C(=O)OC)=C(C(=O)OC)[C@H]13	n[8.59 µM]	n[8.59 µM]
CCN1C(=NCCCCO)NC(c2cccc(C(F)(F)F)c2)C(C(=O)OC)=C1C (centres undefined)	n[8.59 µM]	n[8.59 µM]
Cc1ccc2[nH]nc(C(=O)N3CCOc4ccc(CN5CCc6sccc6C5)cc4C3)c2c1	n	u
CNCCC(Oc1ccccc1OC)c1ccccc1 (centres undefined)	n	u
O=C(Nc1cccc(C(=O)Nc2ccc(S(=O)(=O)O)c3cc(S(=O)(=O)O)cc(S(=O)(=O)O)c23)c1)Nc1cccc(C(=O)Nc2ccc(S(=O)(=O)O)c3cc(S(=O)(=O)O)cc(S(=O)(=O)O)c23)c1	n	31.6µM!
O=C1N(CC2CC2)c2cccc(Br)c2[C@@]12O[C@H](COc1ccccc1)CC1=CCCC12 (some centres undefined)	n[8.59 µM]	u
COC(=O)C1=CO[C@@H](C)[C@@H]2CN3CCc4c([nH]c5cc(OC)ccc45)[C@@H]3C[C@H]12	n	n
CN1C[C@H](C(=O)N[C@]2(C)O[C@@]3(O)[C@@H]4CCCN4C(=O)[C@H](Cc4ccccc4)N3C2=O)C=C2c3cccc4[nH]cc(c34)C[C@H]21	n	n
CCCCCCCC[N+](C)(C)CCCCCCCC	u	15.8µM
CC1CC2CCC(O2)C(C)C(=O)OC(C)CC2CCC(O2)C(C)C(=O)OC(C)CC2CCC(O2)C(C)C(=O)OC(C)CC2CCC(O2)C(C)C(=O)O1 (centres undefined)	1µM	5µM
CC1=C[C@@H](COCc2ccccc2)O[C@@]2(C1)C(=O)N(Cc1ccc(Br)cc1)c1ccccc12	n[8.59 µM]	n[8.59 µM]
Oc1c(Cl)cc(Cl)c2cccnc12	u	13µM
COc1ccc(CN2CCOc3c(cc(-c4ccc(OC)nn4)cc3OC)C2)c(O)c1	n	n
CC[C@]1(O)CC(O[C@@H]2CC(N(C)C)C(O)C(C)O2)c2c(cc3c(c2O)C(=O)c2c(O)cccc2C3=O)C1C(=O)OC (some centres undefined)	n	20µM
COc1cc(SC)ccc1C(=O)N1CCC(Cc2ccccc2)CC1	11.2µM	n
SMILES	LASV entry inh	Marburg entry
Oc1ccc(Cl)cc1CN1CCOc2c(O)cc(-c3nc4ccccc4s3)cc2C1	1.6µM	n
Fc1cccc(COc2ccc(Nc3ncnc4sc(-c5ccco5)cc34)cc2Cl)c1	n	u
CCN(CC)CCNC(=O)COc1ccc(Cl)cc1	n	n
CCN1C(=NCC(C)C)N[C@@H](CCc2ccccc2)[C@H](C(=O)OC)[C@H]1C	n[8.59 µM]	u
COC(=O)CC=C[C@@H](C)[C@H](O)c1ccccc1Br	n[8.59 µM]	n[8.59 µM]
C#CCN1C(=O)[C@]2(OCCC=C[C@H]2C)c2c(Br)cccc21	n[8.59 µM]	u
COc1ccc([C@]23Cc4cc(OC)c(OC)cc4[C@H](O2)C2=C(CC4(CCCCC4)OC2=O)O3)cc1	n[8.59 µM]	n[8.59 µM]
COC(=O)c1ccccc1O	n	n
CC(C)C[C@H]1C(=O)N2CCC[C@H]2[C@]2(O)O[C@](NC(=O)[C@@H]3C=C4c5cccc6[nH]c(Br)c(c56)C[C@H]4N(C)C3)(C(C)C)C(=O)N12	25µM!	u
O=C1N=c2ccc(N=Cc3c(O)[nH]c4ccccc34)cc2=N1	n	n
C/C=C1\NC(=O)[C@H]2CSSCC/C=C/[C@H](CC(=O)N[C@H](C(C)C)C(=O)N2)OC(=O)C(C(C)C)NC1=O (some centres undefined)	3.2µM	1.1µM
O=C(c1cccs1)N1C[C@H](O)[C@H](n2cc(C3CC3)nn2)C[C@@H]1c1ccccc1	n	n
O=C1Nc2ccccc2[C@@]12O[C@H](COc1ccccc1)CC1=C2CCC1	n[8.59 µM]	n[8.59 µM]
CO[C@H]1C=CO[C@@]2(C)Oc3c(C)c(O)c4c(O)c(c(/C=N/N5CCN(C6CCCC6)CC5)c(O)c4c3C2=O)NC(=O)/C(C)=C\C=C[C@H](C)[C@H](O)[C@@H](C)[C@@H](O)[C@@H](C)[C@H](OC(C)=O)[C@@H]1C	u	n
C[C@@H]1[C@@H](c2ccccc2)Oc2c(Cl)cccc2S(=O)(=O)N1Cc1cccc(F)c1	n	n
CCCCCCCCCCCCCCCC[N+](C)(C)CC	15.8µM	10µM
C=CS(=O)(=O)O	n	22µM
O=C(/C=C/C#Cc1cccc(NS(=O)(=O)c2ccccc2)c1)NO	10µM	u
COC(=O)[C@@H]1[C@@H](c2ccccc2)NC(=O)N(CCc2cc(OC)c(OC)c(OC)c2)[C@@H]1C	n[8.59 µM]	n[8.59 µM]
O=S(=O)(N[C@@H](CO)Cc1ccccc1)c1ccc(Br)cc1F	n	n
CCCCCCCCCCCCCCCCCC[N+](C)(C)CCC[Si](OC)(OC)OC	n	n
CCOc1ccccc1CN1CCCC(c2nc(C)ncc2-c2ccc(F)cc2)C1 (centres undefined)	n	10µM
C1CCC(C(C[C@@H]2CCCCN2)C2CCCCC2)CC1	n	7.9µM
CCOC(=O)CN1C(=O)NC(c2cccc(F)c2)C(C(C)=O)=C1C (centres undefined)	n[8.59 µM]	n[8.59 µM]
C=C(CCN1C=C(C(C)=O)C(c2ccccc2)NC1=O)c1ccc(OC)cc1 (centres undefined)	n[8.59 µM]	n[8.59 µM]
SMILES	LASV entry inh	Marburg entry
CC(=O)Oc1cc2c(c(C)c1OC(C)=O)CC=C1[C@]3(C)CC[C@]4(C)CC[C@@](C)(C(=O)O)CC4[C@]3(C)CC[C@]12C (some centres undefined)	20µM	11µM
Cn1ccc2c(C=Cc3ccc(F)cc3)cc3c(c21)C1CCC3C1 (centres undefined)	n	n
COC(=O)C1=C(C(=O)OC)[C@@H]2Nc3ccccc3[C@@]23C[C@@H](C(=O)OC)N(C(=O)NCCBr)C3=N1	n[8.59 µM]	n[8.59 µM]
CCOC(=O)[C@@]1([C@@H](NC(=O)OC)c2cccc(F)c2)CCCC1=O	n[8.59 µM]	n[8.59 µM]
COC(=O)C1=C(C(=O)OC)[C@@H]2N(Cc3ccccc3)c3ccccc3[C@@]23CCC(=O)N(CC2CC2)C3=N1	n[8.59 µM]	u
CCN(CC)CCOc1ccc(C(O)(Cc2ccc(Cl)cc2)c2ccc(C)cc2)cc1 (centres undefined)	25µM	3.5µM
O=C(OC[C@H]1O[C@@H](OC(=O)c2cc(O)c(O)c(OC(=O)c3cc(O)c(O)c(O)c3)c2)[C@H](OC(=O)c2cc(O)c(O)c(OC(=O)c3cc(O)c(O)c(O)c3)c2)[C@@H](OC(=O)c2cc(O)c(O)c(OC(=O)c3cc(O)c(O)c(O)c3)c2)[C@@H]1OC(=O)c1cc(O)c(O)c(OC(=O)c2cc(O)c(O)c(O)c2)c1)c1cc(O)c(O)c(OC(=O)c2cc(O)c(O)c(O)c2)c1	10µM	0.353µM
COC(=O)CC=C1c2ccccc2[C@@H](NC(=O)OC)[C@@H]1C	n[8.59 µM]	n[8.59 µM]
CNc1ccc(-c2nc3ccccc3s2)cc1	10µM	7.1µM
COc1ccc(/C=C/C(=O)c2ccc(O)cc2O)cc1	n	n
CC(C)[C@@H](C)/C=C/[C@@H](C)[C@H]1CC[C@H]2/C(=C/C=C3\C[C@@H](O)CC[C@@H]3C)CCC[C@]12C	22µM	n
O=C1CCc2ccc(OCCCCN3CCN(c4cccc(Cl)c4Cl)CC3)cc2N1	u	n

High-throughput results (PubChem)
